The panel holds about 83,000 compounds, 20% with a hit somewhere; the sample as a whole holds those more often.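 The endpoint reported here, percent growth, reads 100 for growth as untreated, 0 for no net growth and -100 for all cells dead.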 A number with no mark means an inactive call. Calls of active or inactive are those of the source. Rule for the calls: active = growth percent below 10; inactive = the rest.
Test system: MDA-MB-435 melanoma
Test: NCI-60 one-dose screen, 48 h (100 = growth as untreated, 0 = no growth, -100 = all killed)
Conditions: 10 µM unless noted

**Q.** For `COC(=O)c1c(C)nc(C)c2c1C(=O)C=C(NCc1ccccc1)C2=O`, which growth is on record?
**A.** 103%

**Q.** For `COc1ccc2[nH]cc(-c3nonc3-c3c[nH]c4ccc(Br)cc34)c2c1`, which growth is on record?
**A.** 65.8%

**Q.** How did the growth turn out when `C=C(C)[C@@H]1CC[C@]2(COC3CCCCO3)CC[C@]3(C)[C@H](CC[C@@H]4[C@@]5(C)C=C(C=O)C(=O)C(C)(C)[C@@H]5CC[C@]43C)[C@@H]12` (some centres not stated) was run?
**A.** -56.4% (active)

**Q.** For `CCOc1ncc([N+](=O)[O-])c(OCC)n1`, which growth is on record?
**A.** 124%

**Q.** For `c1ccc(-c2c(-c3ccccc3)[n+](Cc3ccc4ccccc4c3)cn2Cc2ccc3ccccc3c2)cc1`, which growth is on record?
**A.** -91.3% (active)

**Q.** For `Cn1cc(-c2csc(-c3cn(CCCN4CCOCC4)c4ccc(F)cc34)n2)c2cccnc21`, which growth is on record?
**A.** 65.3%

**Q.** How did the growth turn out when `Cc1cn(C)cn1` was run?
**A.** 98.4%

**Q.** `COC(=O)c1sccc1-c1cc(O)c(C(=O)Nc2ccccc2)s1` was tested. Which growth did it give?
**A.** 102%

**Q.** How did the growth turn out when `CCCCCc1ccc(S(=O)(=O)Nc2ccc3nc(N)oc3c2)cc1` was run?
**A.** 50.3%

**Q.** `COc1ccc2c(O)c(/C=C3\N=Nc4ncccc43)oc2c1C[C@@H]1CCNC[C@H]1F` was tested. Which growth did it give?
**A.** -9.87% (active)

**Q.** Which growth does the source give for `CCN(CC)CCCC(Cc1ccccc1)Nc1c2ccc(Cl)cc2nc2ccc(OC)cc12` (configuration not stated) here?
**A.** -66.5% (active)

**Q.** For `CNCC[C@H](Oc1cccc2ccccc12)c1cccs1`, which growth is on record?
**A.** 88.5%

**Q.** How did the growth turn out when `CCOC(=O)c1cnn(CC(C)O)c1NC(=O)NCc1cccc(F)c1` (configuration not stated) was run?
**A.** 107%

**Q.** How did the growth turn out when `N#Cc1ccc(/C=C/c2cn(-c3ccccc3)nc2-c2cccc([N+](=O)[O-])c2)cc1` was run?
**A.** 61.2%

**Q.** How did the growth turn out when `O=C(/C=C/c1ccco1)Nc1ncc(Cc2cc(Cl)ccc2Cl)s1` was run?
**A.** -47.3% (active)

**Q.** For `CCOC(=O)c1nnn(Cc2cc(=O)oc3ccc(O)cc23)c1C`, which growth is on record?
**A.** 104%

**Q.** For `CC1(C)CC[C@]23CC[C@]4(C)[C@H](CC[C@@H]5[C@@]6(C)C/C(=C/O)C(=O)C(C)(C)[C@@H]6CC[C@]54C)[C@H]2[C@H]1OC3`, which growth is on record?
**A.** 97.7%

**Q.** For `COC(=O)c1nc(-c2ccccc2)oc1S(=O)(=O)N1CCCC(C)C1` (configuration not stated), which growth is on record?
**A.** 84.5%

**Q.** With `Cc1ccc2c(/C=C/C(=O)c3cc(CN4CCOCC4)c(O)c4nc(C)ccc34)cc(CN3CCOCC3)c(O)c2n1` as the molecule, how does the growth read?
**A.** -62.6% (active)

**Q.** How did the growth turn out when `CCN1C(=O)N(CC)C2C1NN=c1s/c(=C\c3ccc(OC)cc3)c(=O)n12` (configuration not stated) was run?
**A.** -23.7% (active)

**Q.** For `COc1ccc(C/C(C)=C(\c2ccc(Cl)cc2)c2ccc(OCCN3CCCC3)cc2)cc1`, which growth is on record?
**A.** 89.4%

**Q.** With `CCN(CC)CCOc1ccc(Nc2ncc3cc(-c4c(Cl)cccc4Cl)c(=O)n(CCOC)c3n2)cc1` as the molecule, how does the growth read?
**A.** 1.33% (active)

**Q.** With `O=C(O)c1cn(C2CC2)c2cc(N3CCN(C(=O)N4CCOCC4)CC3)c(F)cc2c1=O` as the molecule, how does the growth read?
**A.** 105%

**Q.** With `Clc1ccc(-c2nc(C(Cl)Cl)nc3cc(-c4ccccc4)nn23)cc1` as the molecule, how does the growth read?
**A.** 37.9%

**Q.** `c1cc(OCCN2CCCCCC2)ccc1CNc1ccc2nc(CCC3CCCCC3)[nH]c2c1` was tested. Which growth did it give?
**A.** 40.6%

**Q.** With `CN(C)CCCC1(c2ccc(F)cc2)OCc2cc(-c3csc4ccccc34)ccc21` (configuration not stated) as the molecule, how does the growth read?
**A.** -91.4% (active)

**Q.** For `C(=C(\C1=NCCN1)n1ccc2ccccc21)/c1ccccc1`, which growth is on record?
**A.** 97.7%

**Q.** Which growth does the source give for `COc1ccc(C/C(C)=C(\c2ccc(Cl)cc2)c2ccc(OCCCN(C)C)cc2)cc1` here?
**A.** 82.6%

**Q.** For `Cc1ccc(S(=O)(=O)c2nc(-c3ccccc3)oc2SCC(N)=O)cc1`, which growth is on record?
**A.** 105%

**Q.** Which growth does the source give for `CCCCn1c(NC(C)=O)c(S(=O)(=O)c2ccccc2)c2nc3ccccc3nc21` here?
**A.** 106%

**Q.** `Cc1ccc(Cc2cnc(NC(=O)/C=C/c3ccc(C)o3)s2)cc1` was tested. Which growth did it give?
**A.** -52.5% (active)

**Q.** For `CCN(CC)CCOc1ccc(C(=O)/C=C\c2ccc(Cl)cc2Cl)cc1`, which growth is on record?
**A.** 27.3%

**Q.** With `O=C(/C=C/C12c3ccccc3C(c3ccccc31)C1C(=O)NC(=O)C12)c1ccco1` (configuration not stated) as the molecule, how does the growth read?
**A.** 0.633% (active)

**Q.** With `CCOC(=O)C1=C(CC(O)c2ccc(OC)cc2OC)NC(=O)NC1c1ccccc1` (configuration not stated) as the molecule, how does the growth read?
**A.** 99.4%

**Q.** `COc1ccc2c(c1)CC[C@@H]1[C@@H]2CC[C@]2(C)c3c(cc(C#N)c4c3sc3ccccc34)C[C@@H]12` was tested. Which growth did it give?
**A.** 105%

**Q.** `COc1ccc(-c2cn(Cc3cc4ccccc4s3)nn2)cc1OCCN1CCCCC1` was tested. Which growth did it give?
**A.** 69.6%

**Q.** How did the growth turn out when `Cc1ncc(C(=O)Nc2ccc(CN3CCN(C)CC3)c(C(F)(F)F)c2)cc1C#Cc1cnc(N)c2ccc(C#N)cc12` was run?
**A.** -28.4% (active)

Reference: PubChem BioAssay (NCI)
